# The entries come from a sample that favours the strongest signals as a whole.
# Tests used:
# Assay in all cases: glycan array binding signal (z-score within array); higher = stronger binding
# Conditions in all cases: glycan notation: IUPAC condensed, linker removed
# [1] = molecular target: GlcA3S(b1-3)Gal(b1-4)GlcNAc(b1-2)Man
# In short: (§1)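 The Consortium for Functional Glycomics database supplied 3228 glycan arrays, of which those lacking an available protein sequence were dropped. The binding signal, a within-array Z-score, was averaged across arrays of the same protein sequence and across linkers. Negative scores can be read as non-binding.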
# [2] = molecular target: GlcNAc(a1-4)Gal(b1-4)GlcNAc
# In short: as §1
# [3] = molecular target: GlcNAc(b1-2)Man(a1-3)[GlcNAc(b1-4)][GlcNAc(b1-2)Man(a1-6)]Man(b1-4)GlcNAc(b1-4)GlcNAc
# In short: as §1
# [4] = molecular target: GlcNAc(b1-2)[GlcNAc(b1-4)]Man(a1-3)[GlcNAc(b1-4)][GlcNAc(b1-2)Man(a1-6)]Man(b1-4)GlcNAc(b1-4)GlcNAc
# In short: as §1
# GlcNAc(b1-3)Fuc = molecular target: GlcNAc(b1-3)Fuc
# In short: as §1
# [5] = molecular target: GlcNAc(b1-3)Gal(b1-3)GalNAc
# In short: as §1
# [6] = molecular target: GlcNAc(b1-3)Gal(b1-4)GlcNAc(b1-2)[GlcNAc(b1-3)Gal(b1-4)GlcNAc(b1-6)]Man(a1-6)[GlcNAc(b1-3)Gal(b1-4)GlcNAc(b1-2)Man(a1-3)]Man(b1-4)GlcNAc(b1-4)GlcNAc
# In short: as §1
# [7] = molecular target: GlcNAc(b1-3)Gal(b1-4)GlcNAc(b1-3)Gal(b1-4)GlcNAc(b1-2)Man(a1-3)[GlcNAc(b1-3)Gal(b1-4)GlcNAc(b1-3)Gal(b1-4)GlcNAc(b1-2)Man(a1-6)]Man(b1-4)GlcNAc(b1-4)GlcNAc
# In short: as §1
# [8] = molecular target: GlcNAc(b1-3)Gal(b1-4)GlcNAc(b1-3)Gal(b1-4)GlcNAc(b1-3)Gal(b1-4)GlcNAc(b1-2)[GlcNAc(b1-3)Gal(b1-4)GlcNAc(b1-3)Gal(b1-4)GlcNAc(b1-3)Gal(b1-4)GlcNAc(b1-6)]Man(a1-6)[GlcNAc(b1-3)Gal(b1-4)GlcNAc(b1-3)Gal(b1-4)GlcNAc(b1-3)Gal(b1-4)GlcNAc(b1-2)Man(a1-3)]Man(b1-4)GlcNAc(b1-4)[Fuc(a1-6)]GlcNAc
# In short: as §1
# GlcNAc(b1-3)GalNAc = molecular target: GlcNAc(b1-3)GalNAc
# In short: as §1
# [9] = molecular target: GlcNAc(b1-4)GlcNAc(b1-4)GlcNAc
# In short: as §1
# GlcNAc(b1-6)GalNAc = molecular target: GlcNAc(b1-6)GalNAc
# In short: as §1
# Kdn(a2-3)Gal(b1-4)GlcNAc = molecular target: Kdn(a2-3)Gal(b1-4)GlcNAc
# In short: as §1
# [10] = molecular target: Man(a1-2)Man(a1-2)Man(a1-3)Man
# In short: as §1
# Man(a1-3)[Man(a1-6)]Man = molecular target: Man(a1-3)[Man(a1-6)]Man
# In short: as §1
# [11] = molecular target: Man(a1-3)[Man(a1-6)]Man(b1-4)GlcNAc(b1-4)[Fuc(a1-6)]GlcNAc
# In short: as §1
# [12] = molecular target: Neu5Ac(a2-3)Gal(b1-3)GlcNAc(b1-2)Man(a1-3)[GlcNAc(b1-4)][Neu5Ac(a2-3)Gal(b1-3)GlcNAc(b1-2)Man(a1-6)]Man(b1-4)GlcNAc(b1-4)GlcNAc
# In short: as §1
# [13] = molecular target: Neu5Ac(a2-3)Gal(b1-4)GlcNAc(b1-3)Gal(b1-4)[Fuc(a1-3)]GlcNAc
# In short: as §1
# [14] = molecular target: Neu5Ac(a2-3)[Neu5Ac(a2-6)]GalNAc
# In short: as §1
# [15] = molecular target: Neu5Ac(a2-6)Gal(b1-4)GlcNAc(b1-2)Man(a1-3)[Man(a1-6)]Man(b1-4)GlcNAc(b1-4)GlcNAc
# In short: as §1
# [16] = molecular target: Neu5Ac(a2-6)Gal(b1-4)GlcNAc(b1-3)Gal(b1-4)GlcNAc
# In short: as §1
# [17] = molecular target: Neu5Ac(a2-6)Gal(b1-4)GlcNAc(b1-3)Gal(b1-4)GlcNAc(b1-3)Gal(b1-4)GlcNAc(b1-2)Man(a1-3)[Neu5Ac(a2-6)Gal(b1-4)GlcNAc(b1-3)Gal(b1-4)GlcNAc(b1-3)Gal(b1-4)GlcNAc(b1-2)Man(a1-6)]GalNAc
# In short: as §1
# [18] = molecular target: Neu5Ac(a2-6)Gal(b1-4)GlcNAc(b1-3)[Neu5Ac(a2-6)Gal(b1-4)GlcNAc(b1-6)]GalNAc
# In short: as §1
# [19] = molecular target: Neu5Ac(a2-6)GlcNAc(b1-4)GlcNAc
# In short: as §1
# [20] = molecular target: Neu5Ac(a2-8)Neu5Ac(a2-8)Neu5Ac(a2-3)[Gal(b1-3)GalNAc(b1-4)]Gal(b1-4)Glc
# In short: as §1
# [21] = molecular target: Neu5Ac(a2-8)Neu5Ac(a2-8)Neu5Ac(a2-3)[GalNAc(b1-4)]Gal(b1-4)Glc
# In short: as §1
# [22] = molecular target: Neu5Gc(a2-3)Gal(b1-4)GlcNAc
# In short: as §1
# [23] = molecular target: Neu5Gc(b2-6)Gal(b1-4)GlcNAc
# In short: as §1
binder,measurement,setting,value
GS13599A-bth-520-23-520 (Bacteroides thetaiotaomicron) (protein) SEDTMDRINKDHDHTTSVASRFILADVITSTAFSNASGDINTYASSYIEYEVGVDNQLYYAEVRENEPSSSSTFNNSWNGIYSSLKNARIIIDQCGEGGRDHGNDVTRGMAEVMAAYNCALIADFFGDAPCSQAALVDEKGSPVYMTPKMDTQQEIYTQIISYLDDAIANLQKEDLADVTEQDFLYAGDADKWLKFAYGLKARYTMRLINRSSNKSADYEKVLDYVSKSFTSADDQAAFDIYDSNNINPFYGFYNSRAGFGASTSLGTKLLAYNDPRANRAFFTPIVDKKRSQVAANDPSLVPAPNGSPDQSTSKYGISAFVYAKTAPTLLMSYHELMFLKAEALCRLNRDAEDALKEAVVAGLLNAENSISIAIKELGSGLNTNSSEVITETSAGKYFDDVVKAKYAANPLQETMIQKYLAMWGASGEATETYNDFRRMKGLNENFITLTNPNNSSKFPLRYPYGNSDTAANPEVKAAYGNGDYVYSEPVWWAGGSR,glycan array binding signal (z-score),[1],-0.448
same,glycan array binding signal (z-score),[2],-0.237
same,glycan array binding signal (z-score),[3],2.52
same,glycan array binding signal (z-score),[4],-1.27
same,glycan array binding signal (z-score),GlcNAc(b1-3)Fuc,-0.118
same,glycan array binding signal (z-score),[5],1.12
same,glycan array binding signal (z-score),[6],1.84
same,glycan array binding signal (z-score),[7],1.66
same,glycan array binding signal (z-score),[8],0.815
same,glycan array binding signal (z-score),GlcNAc(b1-3)GalNAc,-0.348
same,glycan array binding signal (z-score),[9],-0.942
same,glycan array binding signal (z-score),GlcNAc(b1-6)GalNAc,-0.798
same,glycan array binding signal (z-score),Kdn(a2-3)Gal(b1-4)GlcNAc,0.096
same,glycan array binding signal (z-score),[10],0.245
same,glycan array binding signal (z-score),Man(a1-3)[Man(a1-6)]Man,0.71
same,glycan array binding signal (z-score),[11],0.777
same,glycan array binding signal (z-score),[12],0.566
same,glycan array binding signal (z-score),[13],-0.897
same,glycan array binding signal (z-score),[14],-0.336
same,glycan array binding signal (z-score),[15],0.864
same,glycan array binding signal (z-score),[16],-1.27
same,glycan array binding signal (z-score),[17],2.37
same,glycan array binding signal (z-score),[18],0.2
same,glycan array binding signal (z-score),[19],0.611
same,glycan array binding signal (z-score),[20],1.71
same,glycan array binding signal (z-score),[21],-1.68
same,glycan array binding signal (z-score),[22],-0.966
same,glycan array binding signal (z-score),[23],-0.127

# From the supplement of paper PMC8728848
